Drawing on PubChem BioAssay (NCI), this text covers growth for 31 compounds.

Assay in all cases: NCI-60 one-dose screen, 48 h (100 = growth as untreated, 0 = no growth, -100 = all killed)
Details in all cases: 10 µM unless noted

The subject of test [1] is SR leukemia.
Test [2] concerns OVCAR-8 ovarian.
The subject of test [3] is OVCAR-5 ovarian.
The subject of test [4] is OVCAR-4 ovarian.
For test [5], the system named is SK-OV-3 ovarian.
Test [6] deals with IGROV1 ovarian.
In test [7] the test system is OVCAR-3 ovarian.
Test [8] has as its system HS 578T breast.
Test [9] relates to NCI/ADR-RES ovarian.
Test [10] deals with RPMI-8226 leukemia.

About 83,000 compounds went through this panel and 20% of them were active in at least one assay; those are over-represented in the sample as a whole.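 Percent growth is the endpoint: 0 to 100 indicates growth inhibition (40 means 60% inhibition), 0 means no net growth, and negative values indicate cell death.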 Unmarked numbers belong to inactive results. Active and inactive are the calls of the source. The calls were made as follows: active = growth percent below 10; inactive = the rest.

For `CCOC(=O)C1C(=O)NC(C(=O)OCC)(C(=O)OCC)C1CC` (configuration not stated), the growth was 107% in test [1]; 108% in test [2]; 105% in test [3]; 110% in [4]; 112% in test [5]; 124% in test [6]. The growth in [7] was 125%; in [8], 129%; in test [9], 113%.
`COc1ccc(C2=NN(C(N)=S)C(c3ccc4c(c3)OCO4)C2)cc1` (configuration not stated): the growth in [1] is 4.75% (active); in [2], 20.9%; in [3], 75.1%; in test [5], 33.8%; in test [6], -22% (active); in test [7] it was -21.5% (active). Also, the growth was -13% (active) in [8] and 5.5% (active) in test [9].
In the case of `O=C1OC(Oc2ccccc2)(c2ccccc2)c2ccccc21` (configuration not stated), the growth is 79.1% in test [1]; 102% in test [2]; 99.6% in test [3]; 106% in test [5]; 107% in [6]; 97% in test [7]. Also, the results for the growth in test [8] and in [9] were 101% and 100%, respectively.
For `CCCCCN1C(=O)CCC1=O`, the growth in [1] is 107%; in test [2], 94.4%; in [3], 98.2%; in test [4], 114%; in [5] it was 110%; in test [6], 110%. Besides, the growth is 103% in test [7] and 102% in test [9].
For the compound `CCOC(=O)CNC(=O)C1(NC(=O)CNC(=O)OCc2ccccc2)CCCC1`, the growth in test [1] is 103%; in [2] it was 107%; in test [3] it was 95.1%; in test [4], 106%; in [5], 104%; in [6] it was 117%. Besides, the growth is 142% in test [7], 125% in test [8] and 105% in [9].
For `COC(=O)CC1=C(c2ccc([N+](=O)[O-])cc2)CCC1=O`, the growth is 104% in [1]; 104% in test [2]; 105% in [3]; 110% in test [4]; 99.1% in test [5]; 127% in [6]. Moreover, the growth is 114% in test [8] and 109% in [9].
With `CN(C)CCCN=c1cc2c(=O)n(CCCN(C)C)c(=O)c3c(NCCCN(C)C)cc4c(O)n(CCCN(C)C)c(=O)c1c4c3-2`, the growth in test [1] was 6.3% (active); in [2], 5.35% (active); in test [3], 0.732% (active); in test [5] it was -4.23% (active); in test [6], -24.6% (active); in test [7], -39.1% (active). Moreover, the results for the growth in test [8] and in test [9] were -11.2% (active) and 52.2%, respectively.
On to `Clc1ccc2c(c1)C(Br)c1cc(Cl)cc(Cl)c1-2` (configuration not stated), for which the growth in [1] was -4.33% (active); in [2], 101%; in test [3], 84.4%; in test [4] it was 88.5%; in test [5], 80%; in test [6], 57.1%. For the same compound, the growth is 91.7% in test [7], 65.1% in [8] and 96.1% in [9].
As for `Nc1ncnc2c1CN(Cc1ccccc1)CC2`, the growth in [1] was 94.6%; in [2], 106%; in test [3], 114%; in [4], 102%; in [5], 103%; in test [6] it was 118%. Further, the growth in [7] is 129%; in test [8] it was 119%; in test [9] it was 104%.
Turning to `Cc1nn(-c2ccccc2)cc1/C=C1\SC(N2CCCCC2)=NC1=O`, the growth in test [1] was 8.09% (active); in test [2] it was 81.4%; in [3], 103%; in test [5], 119%; in test [6] it was 68.1%; in test [7], 96.4%. Also, the growth in [8] was 99.7%; in [9], 89.7%.
With `O=C1Nc2ccc(C(=O)O)c(O)c2C1=O`, the growth is 105% in [1]; 107% in test [2]; 95.3% in test [3]; 112% in test [4]; 110% in test [5]; 111% in [6]. For the same compound, the growth in test [7] was 113%; in test [8] it was 108%; in test [9] it was 106%.
Consider `COc1ccc2c3c(ccc2c1)C(=O)/C(=C\O)CC3`, for which the growth in test [1] is 94.6%; in test [2], 97.4%; in [3], 107%; in test [4], 100%; in [5] it was 91.6%; in test [6], 111%. For the same compound, the growth in test [7] is 99.6%; in test [9], 96.3%.
For `C(=C1c2ccccc2-c2ccccc21)c1ccncc1`, the growth in [1] is 9.55% (active); in test [2], 64.1%; in [3] it was 81%; in [4], 57.1%; in [5] it was 75.5%; in [6], 44.9%. In addition, the growth in test [7] was 5.44% (active); in [8], 49.5%; in test [9] it was 4.8% (active).
Turning to `O=C1NC(=O)/C(=C\c2ccco2)S1`, the growth is 113% in test [1]; 105% in test [2]; 95.9% in test [3]; 121% in test [4]; 97.1% in [5]; 114% in test [6]. Moreover, the growth was 106% in [7] and 103% in test [9].
With `COc1cccc(/C=N\NC(=O)c2ccncc2)c1O`, the growth in test [1] is 21%; in [2] it was 58.7%; in [3], 67%; in [4] it was 31.7%; in test [5], 56.8%; in [6], 65.1%. The values for the growth in test [7] and in [9] were 13.6% and 25.3%, respectively.
As to `O=C1NC(=O)/C(=C/c2ccc(Cl)cc2Cl)N1`, the growth in test [1] was 93%; in test [2], 101%; in [3] it was 106%; in [4], 97.4%; in [5] it was 98.9%; in [6], 106%. Also, the growth in test [7] was 105%; in test [9], 106%.
On to `COc1cccc(C=Nc2cc(C(C)C)c(O)cc2C)c1O`, for which the growth in test [1] is 113%; in test [2] it was 98.8%; in test [3], 101%; in test [4], 101%; in test [5], 89.2%; in [6], 111%. Also, the growth is 100% in test [7] and 104% in test [9].
Turning to `CC[C@@H](c1ccc(O)c(O)c1)[C@@H](CC)c1ccc(O)c(O)c1`, the growth was 52.6% in [1]; 101% in [2]; 115% in test [3]; 68.1% in test [4]; 122% in [5]; 98.1% in test [6]. For the same compound, the results for the growth in test [7] and in test [9] were 50.6% and 99.9%, respectively.
Regarding `CCCCCCCSc1ncnc2[nH]ncc12`, the growth was 79.3% in test [1]; 86.9% in [2]; 92% in test [3]; 96.7% in test [4]; 101% in test [5]; 81.7% in test [6]. For the same compound, the growth was 79.9% in test [7] and 84.6% in test [9].
`CC(=O)N1N=C(c2ccc(C(F)(F)F)cc2)CC1c1ccc2c(c1)OCO2` (configuration not stated): the growth in [1] was 89.5%; in test [2], 101%; in test [3], 100%; in test [4], 77.8%; in [5], 104%; in [6], 67%. Also, the values for the growth in test [7], in test [8] and in test [9] were 110%, 97.8% and 95.8%, respectively.
For the compound `O=C(CC1Sc2ccccc2NC1=O)NNc1cccc(Cl)c1Cl` (configuration not stated), the growth in test [1] was 61%; in test [2], 82.7%; in test [3], 80.6%; in [4], 88.1%; in test [5] it was 70.2%; in test [6] it was 82.1%. Moreover, the growth in [7] is 81.7%; in [9], 96.7%.
Consider `O=C(C(=O)N1CCOCC1)c1cn(CCCn2cc(C(=O)C(=O)N3CCOCC3)c3ccccc32)c2ccccc12`, for which the growth was 103% in test [1]; 104% in [2]; 102% in test [3]; 109% in test [4]; 111% in test [5]; 107% in [6]. The values for the growth in [7] and in test [9] were 119% and 109%, respectively.
Turning to `COc1c(O)cc2c(c1CC=C(C)C)OC(=O)c1c(cc(O)c(CC=C(C)C)c1O)O2`, the growth in test [1] was -21.4% (active); in test [2] it was 42.4%; in test [3], 72%; in [4] it was 43.8%; in test [5] it was 86.7%; in test [6], 69.6%. In addition, the growth in [7] was 34.2%; in [9], -13.7% (active).
With `Cc1[nH]cnc1/C=C1\SC(N2CCCCC2)=NC1=O`, the growth was 97.7% in test [1]; 105% in test [2]; 107% in [3]; 108% in test [5]; 100% in test [6]; 124% in [7]. For the same compound, the growth was 120% in test [8] and 106% in test [9].
As for `COc1cc(/C=C/C(=O)CC(=O)/C=C/c2ccc(OC(=O)CCNC34CC5CC(CC(C5)C3)C4)c(OC)c2)ccc1OC(=O)CCNC12CC3CC(CC(C3)C1)C2`, the growth in [10] is -30.4% (active); in test [2] it was 14.7%; in [3] it was 51.8%; in [4] it was 65.3%; in test [5], 63.8%; in [6], 6.65% (active). In addition, the growth was -7.82% (active) in [7], 19.3% in test [8] and 78.4% in [9].
Turning to `Cc1nn2c(/C=C3/C(=O)Nc4cc(Cl)ccc43)c(-c3ccccc3)nc2s1`, the growth is -19.6% (active) in test [10]; -25.2% (active) in [2]; 52.8% in [3]; -85.6% (active) in [4]; 73.6% in test [5]; -23.5% (active) in [6]. Further, the growth was -71.6% (active) in [7], -0.41% (active) in [8] and 24.2% in test [9].
For the compound `BrC1CC(Br)c2c1c1c(c3c2C(Br)CC3Br)C(Br)CC1Br` (configuration not stated), the growth was 92.9% in test [10]; 85.2% in test [2]; 99.2% in [3]; 106% in test [4]; 102% in test [5]; -20.2% (active) in [6]. Besides, the growth in test [7] was 150%; in test [8], 93.6%; in [9] it was 91%.
`CC(C)Sc1nc(-c2ccc(Br)cc2)c(C#N)c(N2CCCCC2)n1`: the growth in [10] is 98.8%; in [2], 98.6%; in test [3] it was 88.7%; in test [4], 95.1%; in test [5] it was 110%; in [6], 104%. The values for the growth in test [7], in test [8] and in test [9] were 104%, 107% and 102%, respectively.
For the compound `COc1cccc(-c2nc(-c3ccc(N)cc3)co2)c1`, the growth in test [10] is 89.5%; in [2] it was 85.8%; in [3], 115%; in test [4], 109%; in [5] it was 118%; in [6] it was -0.817% (active). Moreover, the growth is 82% in test [7], 115% in test [8] and 92.8% in [9].
With `CC(C)N(Cc1ccccc1)c1c(Cl)ssc1=O`, the growth in test [10] was 115%; in [2] it was 86.7%; in test [3], 107%; in [4] it was 104%; in test [5], 93.7%; in test [6], -9.19% (active). In addition, the growth in test [7] is 92.5%; in test [8], 109%; in test [9] it was 107%.
Take `Fc1ccc(-c2nn3c(-c4cc(C(F)(F)F)cc(C(F)(F)F)c4)nnc3s2)cc1`: the growth in [10] is 95.6%; in test [2], 20%; in test [3] it was 95.1%; in [4], 21.7%; in [5] it was -36.1% (active); in [6] it was 21.6%. Moreover, the growth in test [7] is 12.7%; in test [8], 24.8%; in test [9], 40.9%.
